The results in this text go back to PubChem BioAssay (Tox21).

SMILES strings stand for the structures. The source made the active and inactive calls. A call without a number means that no potency is given here. Calls follow the shape of the full dose curve.

The assay deals with Acetylcholinesterase (Homo sapiens) (UniProt P22303). In words: Acetylcholinesterase (AChE) small molecule antagonists: enzyme-based qHTS assay (AID 1347397). Also: nearly all actives have a fitted effect of over 55% in size. The settings on record: Potency: AChE enzyme activity inhibition; series mostly up to 115 µM. The source says: National Center for Advancing Translational Sciences [NCATS]
Sequence of Acetylcholinesterase (Homo sapiens) (P22303 whole entry, looked up): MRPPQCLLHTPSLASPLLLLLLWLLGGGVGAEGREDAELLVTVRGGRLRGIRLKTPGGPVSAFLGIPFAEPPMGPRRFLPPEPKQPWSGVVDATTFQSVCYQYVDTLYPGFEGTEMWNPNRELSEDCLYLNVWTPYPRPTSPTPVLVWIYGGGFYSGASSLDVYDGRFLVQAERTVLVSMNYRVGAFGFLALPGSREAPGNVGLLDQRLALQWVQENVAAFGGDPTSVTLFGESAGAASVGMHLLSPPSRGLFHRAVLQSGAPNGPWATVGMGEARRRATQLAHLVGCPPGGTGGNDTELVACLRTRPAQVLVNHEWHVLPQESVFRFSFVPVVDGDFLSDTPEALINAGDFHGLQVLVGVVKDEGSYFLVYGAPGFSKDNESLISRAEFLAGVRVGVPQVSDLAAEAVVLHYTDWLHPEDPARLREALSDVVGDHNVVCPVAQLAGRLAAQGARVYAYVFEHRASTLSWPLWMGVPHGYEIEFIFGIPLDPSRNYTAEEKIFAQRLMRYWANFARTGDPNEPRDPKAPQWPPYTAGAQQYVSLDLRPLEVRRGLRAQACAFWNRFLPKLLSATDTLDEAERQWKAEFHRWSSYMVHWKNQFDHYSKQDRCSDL
Division of Preclinical Innovation [DPI]
U.S. Environmental Protection Agency [EPA]
National Institutes of Environmental Health Sciences [NIEHS]
National Toxicology Program [NTP]
U.S. Food and Drug Administration [FDA]
Acetylcholinesterase (AChE) is the primary cholinesterase in the body that hydrolyzes a key neurotransmitter, acetylcholine. Inhibition of AChE activity can lead to neurotoxicity. The known inhibitors include organophosphorous pesticides (OP), chemical warfare agents, drugs, and various phytochemicals.
An enzyme-based assay with the recombinant human AChE and Amplite Colormetric acetylcholinesterase assay kit (AAT Bioquest, Sunnyvale, CA) was used to evaluate the chemicals in the Tox21 10K library that inhibit AChE activity. The assay uses 5, 5-dithiobis-(2-nitrobenzoic acid) (DTNB) to quantify the thiocholine produced from the hydrolysis of acetylthiocholine by AChE.
Tox21 Assay Protocol Summary:
For the enzyme-based AChE assay, recombinant human AChE (50 mU/mL) in 4 uL/well was dispensed into black, clear-bottom 1536-well plates using a Multidrop Combi dispenser (Thermo Scientific, MA). Then, 23 nL of compound or DMSO (vehicle control) was transferred into the assay plates by a Pintool Station (Wako Automation, CA). The plates were incubated for 30 min at room temperature, followed by the addition of 4 uL of colorimetric detection cocktail solution (DTNB, acetylthiocholine) into each well using a Flying Reagent Dispenser (Beckman Coulter, CA) and then 10 min incubation at room temperature.
Take `Clc1ccc(C2(Cn3cncn3)CC(Br)CO2)c(Cl)c1` (stereo not given): the Potency result was “inactive”.
As for `CCCCc1c(C)nc(NCC)nc1OS(=O)(=O)N(C)C`, the Potency entry is “inactive”.
For `COc1nn(CSP(=S)(OC)OC)c(=O)s1`, the Potency entry is “inactive”.
As for `Nc1ccc([N+](=O)[O-])cc1[N+](=O)[O-]`, the entry is “inactive”; as for `CCCC(Cn1cncn1)c1ccc(Cl)cc1Cl` (stereo not given), “inactive”; as for `O=C(O)C1(c2ccc3c(c2)OC[C@H](Cc2ccc(-c4ccccc4)cc2)[C@H]3O)CCCC1`, “inactive”.
As for `CCOC(=O)COc1cc(-c2nn(C)c(OC(F)F)c2Cl)c(F)cc1Cl`, the Potency entry was “inactive”.
As for `CC(=O)C(C)(C)C`, the entry is “inactive”; as for `O=C1C(Cl)C(CCl)CN1c1cccc(C(F)(F)F)c1` (stereo not given), “inactive”.
In the case of `Clc1cc(C(Cl)(Cl)Cl)cnc1Cl`, the Potency result is “inactive”.
On to `CCCCC(CC)COP(=O)(Oc1ccccc1)Oc1ccccc1` (stereo not given), for which the Potency entry is “inactive”.
`Cl/C=C\C[N+]12CN3CN(CN(C3)C1)C2`: the Potency result is “inactive”.
As for `Cc1ccc2ccccc2c1`, the entry is “inactive”.
On to `CN1[C@@H]2CC[C@H]1CC(OC(=O)c1cc(Cl)cc(Cl)c1)C2` (stereo not given in full), for which the Potency result was “inactive”.
As for `O=C=Nc1ccc(Cl)cc1`, the entry is “inactive”.
As to `C=CC(=O)OCC(C)C`, the Potency result is “inactive”.
As for `O=C1C(=O)c2cccc3cccc1c23`, the entry is “inactive”; as for `NC(=O)CI`, “inactive”; as for `CC(C)N(C(=O)COc1nnc(C(F)(F)F)s1)c1ccc(F)cc1`, “inactive”.
For `CCCCNP(N)(N)=S` the value was “inactive”; for `O=C(OC1CCCCC1)c1ccccc1C(=O)OC1CCCCC1`, “inactive”; for `CO/C=C(/C(=O)OC)c1ccccc1COc1cccc(C(F)(F)F)n1`, “inactive”.
Take `O=Cc1ccc(Cl)cc1Cl`: the Potency entry is “inactive”.
As for `CN(N=O)c1ccc([N+](=O)[O-])cc1`, the entry is “inactive”; as for `NNC(=O)c1cccnc1`, “inactive”; as for `CC(Cl)C(C)Cl` (stereo not given), “inactive”.
With `O=[Se]=O`, the Potency result is “inactive”.
In the case of `COC(=O)C(Br)CBr` (stereo not given), the Potency result is “inactive”.
As to `COc1nn(C(=O)NS(=O)(=O)c2ccccc2OC(F)(F)F)c(=O)n1C`, the Potency result was “inactive”.
For `N#CCC#N` the value was “inactive”; for `CC1(C)CCC(Cc2ccc(Cl)cc2)C1(O)Cn1cncn1` (stereo not given), “inactive”; for `CCC(Cl)CCl` (stereo not given), “inactive”.
Consider `CCCCN(N=O)C(=N)N[N+](=O)[O-]`, for which the Potency result is “inactive”.
As for `O=C(CBr)c1ccccc1`, the Potency result was “inactive”.
Take `Nc1nc(=S)[nH][nH]1`: the Potency entry was “inactive”.
For `COC1=CC(=O)O[C@@H](CCc2ccccc2)C1` the value was “inactive”; for `O=C(O)C(F)(F)C(F)(F)C(F)(F)C(F)(F)C(F)(F)C(F)(F)C(F)(F)C(F)(F)C(F)(F)C(F)(F)F`, “inactive”; for `O=C(O)c1ccccc1C(=O)Nc1cccc2ccccc12`, “inactive”.
Turning to `ClCC(Br)CBr` (stereo not given), the Potency entry is “inactive”.
In the case of `O=C(C(Cl)(Cl)Cl)C(Cl)(Cl)Cl`, the Potency result is “inactive”.
